Measurements from PubChem BioAssay AID1159506 (National Center for Advancing Translational Sciences (NCATS), 2015).
The full ranking holds about 59,000 sequences; the median of the read-out is about -0.00055, and the lowest 2% start at about -2. This excerpt belongs to a sample that is enriched for the lowest values.

Experiment: Identification of proteins required for the processing of the EWS-FLI1 nascent transcript;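 further: robust z of luciferase light less the median z of siRNAs with the same seed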
Conditions: TC32 Ewing sarcoma NR0B1-luc vs CMV-luc (EWS-FLI1 target promoter against control promoter), 48 h; screened at 20 nM (by protocol)
Procedure, shortened: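 Readout: OneGlo luminescence, 48 h post-transfection, TC32-NR0B1-luc vs TC32-CMV-luc in parallel. siRNA 20 nM final, RNAiMax lipid, 600 cells/well; z-score-MAD transformed, then seed-adjusted.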
UCUGUUCCAAUACUGCUUG against CD209 showed a seed-corrected z-score of -0.501. UUCUUUAAGUCAAAGUUUC against FEZF2 showed a seed-corrected z-score of -1.32. Work on UGCUGUAAAGUUUUAGUCC against SLC35A5 yielded a seed-corrected z-score of -0.426. In the case of UAUCAUAUGAUGCAUAAGC against ANGPTL5, the seed-corrected z-score is reported as 0.711. For ACAGUUUCGAAGGCGAAUG against ABCB9, the seed-corrected z-score was -1.83. Sequence UAAGGGACAUCUAAGGAAC against MAML1 has a seed-corrected z-score of -1.38. With AUAGUAAUGCCGGAACAGC against GPR108 the seed-corrected z-score was -2.74. Work on UCUUUAUCAAGUUUACAGG against LANCL3 yielded a seed-corrected z-score of -0.0126. For ACUCUUAUCAGGCACAUCC against IMPAD1, the seed-corrected z-score was -0.93. Work on UGGUUAUUAACCACGAAAC against DACH2 yielded a seed-corrected z-score of -2.55. In the case of UAAGCAGUAGAGUUAGUUC against LINC01249, the seed-corrected z-score is reported as 0.231. With ACUGUUAUUCUUACGCUGG against CUL3 the seed-corrected z-score was -0.643. UUCUGUUCUACCUCGCUUC against WDR60 gave a seed-corrected z-score of -1.36. Work on AAUAGAACAAGGACAGGAC against SAYSD1 yielded a seed-corrected z-score of -1.61. Work on UUAAUGAUAGAGACUAGGA against LTC4S yielded a seed-corrected z-score of -0.727. Sequence UUGGAAGUCACAGUCAUCC against CST7 has a seed-corrected z-score of -0.103. With AAAUUUCACAGGUAAUAUG against OR13D1 the seed-corrected z-score was -0.485. For UACAAGUCAAGCUCUCACA against LOC727799, the seed-corrected z-score was -0.236. For UUUCGUUUGAGAAAUGCGC against MED23, the seed-corrected z-score was 0.711. UCUGGGCGUAGACAACUGC against CNTFR gave a seed-corrected z-score of -2.12. For AUAUGGUCCUUCUUAUUGC against HSD52, the seed-corrected z-score was 0.199. For UCUGGUUCUUGUUGGGUAG against ECEL1, the seed-corrected z-score was -2.81. With UGAGCCUUGAGUGCACUGG against LOC729047 the seed-corrected z-score was 0.713. Work on AAGUUUAUAUACACUUUUG against NDUFS6 yielded a seed-corrected z-score of 0.771. For UUACUGAGGAAGUUUCUUU against CD99L2, the seed-corrected z-score was -0.781. Work on UCGAUGUAGAGGAUGCUGA against GDF7 yielded a seed-corrected z-score of -2.35. In the case of AGAGUUAAUUGGUAUGUCC against GIGYF1, the seed-corrected z-score is reported as 0.0611. Work on AACUCUAUUCAUGAGCUCG against ANGPTL5 yielded a seed-corrected z-score of 0.0468. Work on AAAGUUUCACUCUUUCUGG against TPT1P8 yielded a seed-corrected z-score of -0.645. UCCGGAAGUACUGUCGAAG against PPP2R1A showed a seed-corrected z-score of -0.186. For UCAAUGCCUCUGAUUGUUG against SPATA31D5P, the seed-corrected z-score was -1.51. With AUACUGGACACUCUUGCCG against RNF5 the seed-corrected z-score was -2.86. UGUUGUAGCACUCCAACGC against PRKDC showed a seed-corrected z-score of -4.34. Work on AAUACGAUGACAAUAAGGC against FAM200A yielded a seed-corrected z-score of -0.251. UGAUGAUACACUGCAAGUC against IGSF3 gave a seed-corrected z-score of -2.96. In the case of UUUGUAAUCAUACGGACAG against ZFAND5, the seed-corrected z-score is reported as 0.868. Work on UUCGUUCAGUGGGUUGUCC against SYNGR1 yielded a seed-corrected z-score of -0.497. UGUUCUAUGAGGCAAGAUG against ZGRF1 showed a seed-corrected z-score of 0.286. With UCCGUUCAUAGUCUUCUCC against CSPP1 the seed-corrected z-score was -2.12. In the case of AAACAGAAGAGGGAGUGGG against LINC01567, the seed-corrected z-score is reported as -2.3. UAUGGGACACUUAUUGGAG against PVRIG showed a seed-corrected z-score of -0.543. For UCAUCAUCAAUCACGGACG against BAP1, the seed-corrected z-score was -2.03. Sequence UGUCGAAACAGGAGGCGCU against ZNF579 has a seed-corrected z-score of -1.11. Sequence UUCAAAGUAUCGUUCUUUC against PANX3 has a seed-corrected z-score of 1.35. With UUCUUUCACGCUUAGUUUC against LOC729978 the seed-corrected z-score was 0.995. Sequence UUACUGACGACAUCAUUCC against PRPF40A has a seed-corrected z-score of -0.273. UUCAGGGUAAGGUGGAUGG against UBD gave a seed-corrected z-score of 0.588. In the case of UUUAUAAAGAGGGUGGAUC against SGCB, the seed-corrected z-score is reported as -0.0761. For UUGUCAAAAAGUCCUUUUG against GINS3, the seed-corrected z-score was 0.092. In the case of AAAUAGACAAAUAGGAUCC against PSMD12, the seed-corrected z-score is reported as -2.98. Sequence UUUCCUAUUCACAAGAGCG against FHIT has a seed-corrected z-score of 1.2. In the case of UCCGUUAUUAGCAUCUGCC against 6-Mar, the seed-corrected z-score is reported as -0.0888. In the case of AAUGUGCUUAGCGCAGGUG against LINC01530, the seed-corrected z-score is reported as 0.0903. For UAAACAGUGAUUGCACCAC against ZNF497, the seed-corrected z-score was -1.22. Sequence AUCUGGUUGCUUUUUAUCC against FAM60A has a seed-corrected z-score of -3.49. In the case of UUAACAUGCAAGAAAUGUC against SPO11, the seed-corrected z-score is reported as 2.19. Sequence AAAAGACCAAAGCCCAUGU against RPLP1 has a seed-corrected z-score of -2.92. With UUUGUUGGAACCCAAGAGC against BLID the seed-corrected z-score was -2.2. UAAAGGGAACGAAACACCC against HSPA1B showed a seed-corrected z-score of 1.45. UUUAGCAACAGGUACAUUC against APBB1 showed a seed-corrected z-score of -0.4. Work on UCUGCUCCAAUAAUCCGGC against ANKS6 yielded a seed-corrected z-score of 0.347. For UUUUUGAACAUGGUAACAG against RPL31P7, the seed-corrected z-score was 1.16. Sequence AUUGGUAUCCUAACUAUUC against EFHD1 has a seed-corrected z-score of 0.876. Sequence UUUCUUAGGUGUAUUGACC against PRDX1 has a seed-corrected z-score of -1.23. UCAUAGCAAAGGAUCAGCC against CDC42BPB gave a seed-corrected z-score of -3.29. UAGCCGCUGACUUUGAUGC against SLC39A13 gave a seed-corrected z-score of 0.264. In the case of UUCGUAUUCAACUGACUGC against TCP11L1, the seed-corrected z-score is reported as 1.06. With AACCUGUCAAUUAUCACUG against EBF1 the seed-corrected z-score was 0.337. With UUUCGAUUUAAAAGAGCCC against RALGPS1 the seed-corrected z-score was 1.28. UCCAUUGAUAGAACCAUCU against HFE2 gave a seed-corrected z-score of -0.476. Work on UAUCUAAAGAGACCCUGUC against YPEL1 yielded a seed-corrected z-score of 1.06. UUAGAGAAUAUGCCCAUGA against FGD3 gave a seed-corrected z-score of -1.11. UCCUUAAUUUGAUAUUUGC against MAGEA8 showed a seed-corrected z-score of -0.105. Work on UUUAGAGGCAGGGAGAAGC against MT1XP1 yielded a seed-corrected z-score of -2.16. In the case of UCUGUUUCAUUUACUUUGC against PRSS44, the seed-corrected z-score is reported as 0.238. In the case of AUCUGGUUUACGGUUAUUC against MEF2C, the seed-corrected z-score is reported as -2.53. UCUGGGUUGAGGUCUACGA against LGALSL showed a seed-corrected z-score of 1.22. With UGGUUAGCAAUGCAUAUUC against SV2C the seed-corrected z-score was 0.364. In the case of UCGUAGGCAAGGUAAGUAG against MUCL1, the seed-corrected z-score is reported as -0.0888. For UCUUGAACCGGAUCGAUGC against TTLL9, the seed-corrected z-score was -0.369. With AUCUGUACAAAUCUCUUUG against ZNF140 the seed-corrected z-score was -0.593. For UGUUGUUGUGACAAAAUCG against EIF5, the seed-corrected z-score was 0.296. In the case of AUAUGGUCAAAUGAGUUAG against KIF3B, the seed-corrected z-score is reported as 1.67. In the case of AAUGGAAAUAUUCUCGACC against CNRIP1, the seed-corrected z-score is reported as -0.303. UGUGGUACCAGGCUGCUUG against PAQR8 gave a seed-corrected z-score of -2.42.
